Assay results as given in PubChem BioAssay AID1986 (Sanford-Burnham Center for Chemical Genomics, 2009).
Out of some 290,000 compounds screened, about 890 (0.31%) were called active. Rule as the data show it: active = inhibition mostly above about 52% (no sharp cut-off); inactive = mostly below about 76%. Only a selection was taken, and actives are over-represented in it overall.

Assay: inhibitors of HIV fusion peptide binding, primary screen, biochemical, uHTS, fluorescence dequenching (AID 1986)
Conditions: cell-free peptide binding, 30 min, stronger effect = higher value
[1] = measured here: repeat confirmation average inhibition, at 18.6 µM

SMILES	inhibition (at 20 µM)	inhibition [1] [%]
CC1(C)Cc2c(sc(NC(=S)NC(=O)c3ccccc3)c2C(=O)O)CO1	2.8% (inactive)	–
O=C1C=C(Nc2ccc(Cl)cc2)C(=O)N1c1ccc(Cl)cc1	54.8% (active)	–
Cc1ccccc1-n1ncc2c1CC(C)(C)CC2NC(=O)CCCN1CCCC1=O (stereo not drawn)	0.2% (inactive)	–
COc1ccccc1N1C(=O)C2C(C(=O)c3ccccc3)=NN(c3ccc(Br)cc3)C2C1=O (stereo not drawn)	54.9% (active)	55
O=C(Nc1ccncc1)Nc1ccc(F)c(Cl)c1	0.5% (inactive)	–
Cc1ccccc1N=Cc1c(O)n(-c2nccs2)c(=O)c2ccccc12	2.3% (inactive)	–
COc1ccc(/C=C2\SC(=S)N(C(Cc3ccccc3)C(=O)O)C2=O)cc1 (stereo not drawn)	38.4% (inactive)	–
Cc1ccc(-c2nn(-c3ccccc3)cc2/C=C/C(=O)O)o1	5.9% (inactive)	–
COc1ccc2sc(C)[n+](C)c2c1	-2.6% (inactive)	–
N#C/C(=C\c1ccc(N2CCOCC2)o1)C(=O)N1CCOCC1	53.5% (active)	83.9
Nc1nc2ccccc2[nH]1	-0.4% (inactive)	–
COc1ccccc1CC(NC(C)=O)C(=O)NC1CCN(C(=O)Nc2cccc(F)c2)CC1 (stereo not drawn)	-1.2% (inactive)	–
O=C1C(c2cc(=O)c3ccccc3[nH]2)=C(O)c2ccccc21	-2.1% (inactive)	–
COc1ccccc1NS(=O)(=O)c1ccc(NN=C2CCCCC2)c([N+](=O)[O-])c1	-1.4% (inactive)	–
S=c1[nH]nc(C2CCCCC2)o1	0.3% (inactive)	–
c1ccc2c(c1)CC1(CCCCC1)n1nnnc1-2	-1.4% (inactive)	–
CCCN1CCN(c2nc(-c3cccs3)nc3ccccc23)CC1	0.8% (inactive)	–
CN(C)c1ccc(O)c2c1CC1CC3[C@@H](N(C)C)C(=O)C(C(N)=O)=C(O)[C@]3(O)C(=O)C1=C2O (stereo partly drawn)	54% (inactive)	4.9
CCOC(=O)c1c(C)[nH]c(C(=O)N/N=C/c2ccc(Br)cc2)c1C	-1.7% (inactive)	–
COc1c(/C=C2\SC(=Nc3ccccc3Cl)NC2=O)cccc1[N+](=O)[O-]	20% (inactive)	–
O=C1/C(=C/c2ccncc2)SC(=S)N1N1CCOCC1	-1.3% (inactive)	–
CCCCn1c(N)c(NCc2ccccc2OC)c(=O)[nH]c1=O	2.3% (inactive)	–
O=C(O)c1ccccc1NS(=O)(=O)c1cccc(C(F)(F)F)c1	7.8% (inactive)	–
Cc1nnc(SCC(=O)N2CCN(c3ccccc3)CC2)n(N)c1=O	0.4% (inactive)	–

SMILES	inhibition (at 20 µM)	inhibition [1] [%]
O=C(COc1ncnc2ccccc12)Nc1cc([N+](=O)[O-])ccc1Cl	-0.3% (inactive)	–
CCc1nnc(NS(=O)(=O)c2ccc(NC(=S)NC(=O)/C=C/c3ccccc3)cc2)s1	60.8% (active)	–
Cc1ccc(NC(=O)COC(=O)Cn2cnc3c2c(=O)n(C)c(=O)n3C)c(Cl)c1	1.4% (inactive)	–
Cc1nn(-c2ccc3ccccc3c2)c(=O)c2ccccc12	0% (inactive)	–
O=C(CN1C(=O)/C(=C/c2ccco2)SC1=S)Nc1ccc(C(=O)O)c(O)c1	76.4% (active)	–
O=C(Nc1nnc(C2CC2)s1)C1COc2ccccc2O1 (stereo not drawn)	-2.5% (inactive)	–
Cc1cc(C)c(S(=O)(=O)/N=C2\C=C(NS(=O)(=O)c3ccccc3)C(=O)c3ccccc32)c(C)c1	68.3% (inactive)	42.3
O=C(NCc1ccco1)c1ccc(Cl)nc1	-2% (inactive)	–
CC[C@@H](C(=O)[C@@H](C)[C@@H](O)[C@H](C)CCc1ccc(C)c(O)c1C(=O)O)[C@H]1O[C@](CC)([C@H]2CC[C@](O)(CC)[C@H](C)O2)C[C@@H]1C	56.3% (active)	–
COc1ccc(OC)c(/C=C2\SC(=S)N(Cc3cccnc3)C2=O)c1	36.3% (inactive)	–
Cc1cc(C)n2cc(CSc3nncn3C)nc2n1	-1.3% (inactive)	–
CC(C)(C)NC(=O)NC(=O)COC(=O)c1ccco1	1.7% (inactive)	–
O=C1/C(=C/c2ccco2)Cc2ccccc21	29.3% (inactive)	–
O=C(COc1ccc(Br)cc1Cl)NC(=S)Nc1ccccn1	-1.1% (inactive)	–
CN(Cc1cc(=O)n2ccsc2n1)Cc1nc2ccccc2c(=O)[nH]1	-1.5% (inactive)	–
COc1cc(CNCc2ccccc2Cl)ccc1OCC(=O)NC1CCCCC1	0.7% (inactive)	–
O=C(CCl)Nc1ccc(N=Nc2ccccc2)cc1	-2.8% (inactive)	–
N=C1/C(=C\c2ccc(SCc3ccco3)o2)C(=O)N=C2SC=NN12	100% (inactive)	7.1
N#C/C(=C/c1ccc(OCc2ccc(C(=O)O)cc2)c(Br)c1)c1cccc(F)c1	87.9% (active)	–
CCN(CC)S(=O)(=O)c1ccc(C(=O)Nc2nnc(-c3ccco3)o2)cc1	9.7% (inactive)	–
O=C(NC1CCCC1)C(c1ccncc1)N(C(=O)c1csnn1)c1ccc(F)cc1 (stereo not drawn)	0.5% (inactive)	–
CC(C)CNS(=O)(=O)c1cc(C(=O)N2CCOCC2)c(Cl)cc1Cl	1.1% (inactive)	–
CCOc1ccc(C(=O)NC(=S)Nc2ccccn2)cc1[N+](=O)[O-]	-0.9% (inactive)	–
O=C(OCCN1C(=O)c2cccc3c(N4CCOCC4)ccc(c23)C1=O)c1ccc(Cl)cc1Cl	151% (inactive)	–
